Measurements from PubChem BioAssay (EPA / NIEHS).
Several values for one entry are separate records, joined by “and”; a condition that tells them apart may be missing. Equal entries are not always repeated. Records with an inconclusive call do not appear. The source holds several records for some structures; these can differ, active in one and inactive in another. Activity calls are given as the source filed them. The calls were made as follows: active = hit-call score of the fitted dose curve at least 0.9, where 1 is the maximum; inconclusive = response in the unintended direction; inactive = score below 0.9.

Test: TOX21_p53_BLA_p2_viability: Viability Assessment in the Tox21 HCT-116 p53 Agonism Beta-lactamase Assay, Phase 2 (AID 2283591);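 also: compound exposure lasted 16 h at 37 °C; actives lower the ATP signal meaning cytotoxicity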
Excerpt: TOX21_p53_BLA_p2 is a cell-based, single-readout assay that uses HCT116, a human intestinal cell line, […] in a 1536-well plate.TOX21_p53_BLA_p2_viability is an assay readout measuring cellular ATP content and detected with CellTiter-Glo Luciferase-coupled ATP quantitation.TOX21_p53_BLA_p2_viability used a type of viability reporter where loss-of-signal activity can be used to understand changes in the cell viability. Furthermore, this assay endpoint can be referred to as a secondary readout, because this assay has produced multiple assay endpoints where this one serves a viability function. To generalize the intended target to other relatable targets, this assay endpoint is annotated to the cell cycle intended target family, where the subfamily is cytotoxicity.
Thawing Method: Place 14 mL of pre-warmed thaw medium into a 15 mL of conical tub. Remove the vial of cells to be thawed from liquid nitrogen and thaw rapidly by placing at 37C in a water bath with gentle agitation for 1-2 minutes. Decontaminate the vial by wiping with 70% ethanol before opening in a biological safety cabinet. Transfer the vial contents drop-wise into 14 mL of thaw medium in a sterile 15-mL conical tub. Centrifuge cells at 900 rpm for 4 minutes and resuspend in thaw medium. Transfer contents to the T75 tissue culture flask containing Thaw Medium and place flask in a humidified 37C/5% CO2 incubator. Switch to growth medium at first passage.Propagation Method: Aspirate medium, rinse once in DPBS, add 0.25% Trypsin/EDTA and swirl to coat the cell evenly. Add an equal volume of Growth Medium to inactivate Trypsin after 2-3 minutes incubation at 37C. Centrifuge cells at 900 rpm for 4 minutes and resuspend in growth medium. Cell should be passage or fed at least twice a week.Assay Protocol: Harvest cells from culture in growth medium and resuspend in assay medium. 2.2 Dispense 4000 cells/5 uL/well into 1536-well black/clear bottom plates using a Multidrop dispenser. After the cells were incubated at 37C for 5 hours, 23 nL of compounds dissolved in DMSO were transferred to the assay plate by a PinTool resulting in a 217-fold dilution. Incubate the plates for 16 hours at 37C, 5% CO2. Add 1 uL of 6X LiveBLAzer FRET B/G (CCF4-AM) Substrate Mixture to each well using a BioRAPTR dispenser and incubate the plates at room temperature for 2 hours. Measure fluorescence intensity at 460 and 530 nm emission and 405 nm excitation by an Envision detector. Data is expressed as the ratio of 460nm/530nm emissions. Add 4 uL of Cell-titer Glo to each well using BioRAPTR and incubate the plates at room temperature for […]. For cell viability readout that measures cytotoxicity, 4 ul/well of CellTiter-Glo reagent was added into the assay plates using a Flying Reagent Dispenser. After 30 min incubation at room temperature, the luminescence intensity in the plates was measured using a ViewLux plate reader.

SMILES	outcome	AC50
COC(C)(C)CCO	inactive	–
CC(C)C(OC(=O)c1ccccc1)C(C)(C)COC(=O)c1ccccc1 (stereo not given)	inactive	–
Oc1c(Cl)cc(Cl)c(Cl)c1Cc1c(O)c(Cl)cc(Cl)c1Cl	inactive	9.14 µM (active) and 38.7 µM (active)
Clc1ccc(C(c2ccccc2Cl)C(Cl)Cl)cc1 (stereo not given)	–	46.1 µM (active) and 30.1 µM (active)
O=c1c(O)c(-c2ccc(O)cc2)oc2cc(O)cc(O)c12	inactive	–
CCCCCCCCCCCCCCN(CCO)CCO	inactive	–
NC1CCCCC1N (stereo not given)	inactive	–
CCCSc1ccc2nc(NC(=O)OC)[nH]c2c1	inactive	–
C#CC(C)(O)CC(C)C (stereo not given)	inactive	–
Cc1ccc2c(c1)C(=O)OC2=O	inactive	–
NCC1CCCC(CN)C1 (stereo not given)	inactive	–
CCCCC(CC)C(=O)OC(C)C (stereo not given)	inactive	–
C=C(C)CNCC	inactive	–
CCCC[P+](CCCC)(CCCC)CCCC	inactive	–
CCCN(CCC)S(=O)(=O)c1ccc(C(=O)O)cc1	inactive	–
COc1ccccc1[N+](=O)[O-]	inactive	–
CSc1c(Cl)c(Cl)c(Cl)c(Cl)c1Cl	inactive	–
CCCOCCO	inactive	–
Cc1ccc(C)o1	inactive	–

SMILES	outcome	AC50
C=C(C)C(=O)OCCOCCOCCOC(=O)C(=C)C	inactive	–
O=C1OC(=O)c2c(Cl)c(Cl)c(Cl)c(Cl)c21	inactive	–
O=[N+]([O-])c1ccc(O)cc1C(F)(F)F	inactive	–
CCCCCC(C=O)=Cc1ccccc1	inactive	–
CC1CC(O)CC(C)(C)C1 (stereo not given)	inactive	–
CCCCCCOC(=O)CCC	inactive	–
COc1ccc(N=Nc2cc(C)c(N=Nc3ccc(S(=O)(=O)O)cc3)cc2OC)cc1	inactive	–
CCCCCCCCc1ccc(S(=O)(=O)O)cc1	inactive	–
C=C1CC[C@H](O)C/C1=C/C=C1\CCC[C@]2(C)[C@@H]([C@H](C)/C=C/[C@H](C)C(C)C)CC[C@@H]12	inactive	71.1 µM (active)
C=CC(=O)OCCCC	inactive	–
C=CCCC(=O)/C=C/C1C(C)=CCCC1(C)C (stereo not given)	inactive	–
CCCCC(CC)COC(=O)c1ccc(O)cc1 (stereo not given)	–	41.9 µM (active) and 67.8 µM (active)
O=CN1CCOCC1	inactive	–
CC(C)NCC(O)COc1ccc(CC(N)=O)cc1 (stereo not given)	inactive	–
OCc1ccc(Cl)cc1Cl	inactive	–
CCCCCCCCC=CCCCCCCCC1=NCCN1CCO	–	46.1 µM (active)
CCCCCCOC(=O)C(C)C	inactive	–
Cc1cc(C)nc(NS(=O)(=O)c2ccc(N)cc2)n1	inactive	–
CC(C)CCOC(=O)c1ccccc1	inactive	–
